The nature of test [1]: rapamycin-like changes in RPL19A-GFP expression – cell-based, S. cerevisiae, multiplex flow cytometry, primary screen (AID 1862; in the data active means percent of DMSO control GFP below about 86%;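 further: lower values mimic rapamycin by blocking the RPL19A rise seen in DMSO cells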). Conditions: S. cerevisiae RPL19A-GFP strain, flow cytometry fluorescence, 3 h; at 10 µM; stronger effect = lower value. Background: In flow cytometry, cells or beads pass a laser one at a time.
The nature of test [2]: TOR pathway GLN3 branch reporter MEP2-GFP changes – S. cerevisiae, multiplex flow cytometry, primary screen (AID 1867;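 active means GFP response, as percent of the DMSO control, above the screen-wide mean plus 3 SD, about 139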;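 further: median GFP channel fluorescence of barcode-gated MEP2-GFP cells measured by flow cytometry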). The conditions noted are these: S. cerevisiae MEP2-GFP strain, 3 h, at 10 µM, stronger effect = higher value, 100% means same as DMSO wells.
The nature of test [3]: TOR pathway RTG branch CIT2 reporter changes – S. cerevisiae, GFP fusion, multiplex flow cytometry, primary screen (AID 1870;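 active means percent response above a set limit, the screen-wide mean plus 3 SD, cut at about 130% in these data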;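 further: barcoded CIT2-GFP strain pooled with four other GFP strains with rapamycin as positive control; median GFP fluorescence per well over plate mean of DMSO wells so 100% = DMSO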). The conditions noted are these: S. cerevisiae CIT2-GFP expression, 3 h, at 10 µM, stronger effect = higher value.
Test [4] can be described thus: TOR pathway LAP4-GFP level changes – S. cerevisiae, multiplex flow cytometry, primary screen (AID 1873;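 active means GFP signal, as percent of the solvent control, above the screen mean plus 3 SD, about 149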). The conditions noted are these: S. cerevisiae LAP4-GFP expression, 3 h, at 10 µM, stronger effect = higher value.
Test [5] is described as follows: yeast AGP1-GFP level changes, GLN3 branch – cell-based, multiplex flow cytometry, S. cerevisiae, primary screen (AID 1887;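 active means GFP signal above the screen-wide mean plus 3 SD, that is over about 124.5% of the solvent control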;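 further: AGP1-GFP fusion strain of S. cerevisiae within a five-strain barcoded multiplex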). The conditions noted are these: 3 h, at 10 µM, stronger effect = higher value.
Test [6] is described as follows: reduced mouse 2C T cell binding to pMHC/ICAM-1 vesicles – MLPCN validation set, flow cytometry, LFA-1/ICAM-1 modulator project, pilot screen (AID 2523;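 active means response below a set limit, under 55% cells CD8-positive and vesicle-bound, and CD8 cells' 90th-percentile brightness under 279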;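 on vesicle binding response: mean PE anti-B7-1 fluorescence of CD8+ cells relative to row control; 100% = QL9-loaded vesicles with DMSO vehicle in the same plate row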). The conditions noted are these: 2C mouse CD8+ T cells, at 7 µM, stronger effect = lower value; double positive events: measured here: CD8+/vesicle+ event percentage.
The target of test [7] is Integrin beta-1 (Homo sapiens) + Integrin alpha-4 (Homo sapiens) (UniProt P13612+P05556). Nature of the test: alpha4beta1 integrin LIBS antibody binding reduction – U937 cells, HUTS-21 mAb, flow cytometry, validation set, VLA-4 allosteric modulator project, pilot screen (AID 2674;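 active means inhibition above 50%, about 3 SD of the validation set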;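 further: antibody binding induced by the VLA-4 ligand LDV present at three times its Kd; 0% = LDV ligand with antibody and no compound and 100% = antibody without LDV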). The conditions noted are these: HUTS-21 LIBS mAb binding, at 6.7 µM, stronger effect = higher value, binding induced by LDV ligand.

Test [8] in a line: calorie-restriction mimetic ROS inhibitors, yeast – validation compound set, pilot screen (AID 2706;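 active means superoxide response below 65% of plate, a cut near 3 SD across the whole screen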;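 further: yeast exposed to compound for one week at 30 degrees C before staining; 100% = mean of all compound wells on the same plate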). The conditions noted are these: S. cerevisiae aging, superoxide DHE fluorescence; at 10 µM; stronger effect = lower value.
The target in test [9] is Beta-adrenergic receptor kinase 1 (Homo sapiens) (UniProt P25098). Put plainly: GRK2 binders displacing RNA aptamer, biochemical, validation, human GRK2, bead flow cytometry (AID 488806). The conditions noted are these: bead-bound GRK2, FAM-aptamer displacement, at 10 µM, stronger effect = higher value.
For test [10], the target named is Beta-2 adrenergic receptor (Homo sapiens) (UniProt P07550). Put plainly: agonist-induced loss of surface beta2AR – cell-based, FAP fluorogen, flow cytometry, validation set, pilot screen (AID 504459;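 active means percent response above 42, roughly 3 SD of non-fluorescent test compounds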;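 further: agonist-driven loss of surface beta2AR via internalization measured by FAP dye flow cytometry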). Conditions: Am2.2-beta2AR cells, at 10 µM, stronger effect = higher value.
Test [11] has as its target AP-2 complex subunit beta (Homo sapiens) (UniProt P63010). Nature of the test: beta-arrestin/AP2 interaction blockers – biochemical, validation set, GST-AP2 beads, flow cytometry, pilot screen (AID 504541;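 active means inhibition above 54%, about 3 SD of non-fluorescent compounds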;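 further: AP2 carries R879A mutation and is captured from E. coli lysate; bead-bound FITC arrestin peptide fluorescence measuring arrestin peptide binding to AP2; 0% = DMSO wells and 100% = excess unlabeled arrestin peptide control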). Conditions: FITC arrestin peptide, at 10 µM, stronger effect = higher value, AP2 beta2 appendage fragment, R879A mutant.
Test [12] can be described thus: cytosolic pH regulators acting via V-ATPase – S. cerevisiae, pHLuorin, HTS validation (AID 504600; in the data active means response above about 15%;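 further: plate controls were DMSO for no effect and reference compound for full effect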). Conditions: V-ATPase proton transport, at 10 µM, stronger effect = higher value.
Test [13] relates to anti-desmoglein-3 scFv antibody binding to human DSG3. Put plainly: blockers of pathogenic pemphigus antibody–desmoglein-3 binding – biochemical, validation compound set, bead-based, flow cytometry, pilot screen (AID 588368;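 active means binding below the plate cutoff, the plate median minus 3 SD, with a reading above zero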;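 further: signal is the median channel fluorescence of bead-bound GFP antibody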). The conditions noted are these: Protein G beads, DSG3-Fc, scFv-GFP binding, at 10 µM, stronger effect = lower value.
Test [14] can be described thus: Nile Red efflux blockade in pump-expressing yeast – validation compound set, multiplex, phenotypic, pilot screen (AID 588506;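 active means efflux inhibition above 0.42, the validation set average plus 4 SD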;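 further: Nile Red retained in cells so higher fluorescence means more efflux inhibition; 0 = negative control wells and 1 = enniatin B 25 µM full block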). Conditions: S. cerevisiae pump-expressing triplex, Nile Red efflux flow cytometry; at 10 µM; stronger effect = higher value; the pumps come from Candida albicans.
Test [15] addresses ATP-binding cassette sub-family B member 6 (Homo sapiens) (UniProt Q9NP58). Nature of the test: blockers of ABCB6-driven porphyrin uptake – K562-ABCB6 cells, flow cytometry, validation set, pilot screen (AID 588550;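 active means inhibition above the screen-wide mean plus 3 SD, about 51%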;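 further: 0% = DMSO wells and 100% = benzethonium chloride 70 µM positive control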). Conditions: K562-ABCB6 porphyrin accumulation, 1 h, at 10 µM, stronger effect = higher value.
The nature of test [16]: AML differentiation inducers, ER-HoxA9 marrow cells – cell-based, GFP/MAC1 double positive, flow cytometry, validation set, primary screen (AID 588685;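 active means differentiation response of at least 50%, scaled between solvent and reference control, from cells with both markers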;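 further: compound exposure lasts four days before antibody staining and flow analysis; 0% = DMSO wells and 100% = 5 µM fulvestrant positive control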). The conditions noted are these: stronger effect = higher value, normalized: vehicle 0, fulvestrant 100.

Results filed as inconclusive are left out. Active and inactive are the calls of the source.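 How the source made its calls, unless noted: active means aptamer binding inhibition above 30%, about 3 SD of noise from non-fluorescent compounds; inactive means inhibition at or below 30%.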

Sequence of ATP-binding cassette sub-family B member 6 (Homo sapiens) (Q9NP58 whole entry, looked up): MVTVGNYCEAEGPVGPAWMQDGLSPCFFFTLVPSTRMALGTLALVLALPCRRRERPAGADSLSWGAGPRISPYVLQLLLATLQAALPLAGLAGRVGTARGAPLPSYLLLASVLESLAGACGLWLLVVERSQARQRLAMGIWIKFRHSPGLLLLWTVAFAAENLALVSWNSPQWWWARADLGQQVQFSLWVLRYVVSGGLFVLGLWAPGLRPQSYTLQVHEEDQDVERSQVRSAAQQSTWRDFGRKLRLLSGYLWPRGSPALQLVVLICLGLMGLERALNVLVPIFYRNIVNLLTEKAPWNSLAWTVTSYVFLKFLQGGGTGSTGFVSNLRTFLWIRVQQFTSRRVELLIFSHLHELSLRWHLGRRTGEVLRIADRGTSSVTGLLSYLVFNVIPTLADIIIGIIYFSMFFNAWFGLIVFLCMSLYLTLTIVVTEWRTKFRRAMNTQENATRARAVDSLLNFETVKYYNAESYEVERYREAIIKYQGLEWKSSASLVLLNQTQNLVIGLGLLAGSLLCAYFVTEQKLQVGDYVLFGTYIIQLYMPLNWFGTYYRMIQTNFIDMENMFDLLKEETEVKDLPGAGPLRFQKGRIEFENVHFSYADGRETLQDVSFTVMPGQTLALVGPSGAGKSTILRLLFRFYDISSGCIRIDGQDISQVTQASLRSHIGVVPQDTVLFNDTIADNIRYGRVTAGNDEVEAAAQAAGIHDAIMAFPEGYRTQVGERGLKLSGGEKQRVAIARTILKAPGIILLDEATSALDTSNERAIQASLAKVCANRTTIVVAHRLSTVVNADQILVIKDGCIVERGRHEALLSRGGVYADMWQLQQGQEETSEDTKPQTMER
Sequence of Beta-adrenergic receptor kinase 1 (Homo sapiens) (P25098 whole entry, looked up): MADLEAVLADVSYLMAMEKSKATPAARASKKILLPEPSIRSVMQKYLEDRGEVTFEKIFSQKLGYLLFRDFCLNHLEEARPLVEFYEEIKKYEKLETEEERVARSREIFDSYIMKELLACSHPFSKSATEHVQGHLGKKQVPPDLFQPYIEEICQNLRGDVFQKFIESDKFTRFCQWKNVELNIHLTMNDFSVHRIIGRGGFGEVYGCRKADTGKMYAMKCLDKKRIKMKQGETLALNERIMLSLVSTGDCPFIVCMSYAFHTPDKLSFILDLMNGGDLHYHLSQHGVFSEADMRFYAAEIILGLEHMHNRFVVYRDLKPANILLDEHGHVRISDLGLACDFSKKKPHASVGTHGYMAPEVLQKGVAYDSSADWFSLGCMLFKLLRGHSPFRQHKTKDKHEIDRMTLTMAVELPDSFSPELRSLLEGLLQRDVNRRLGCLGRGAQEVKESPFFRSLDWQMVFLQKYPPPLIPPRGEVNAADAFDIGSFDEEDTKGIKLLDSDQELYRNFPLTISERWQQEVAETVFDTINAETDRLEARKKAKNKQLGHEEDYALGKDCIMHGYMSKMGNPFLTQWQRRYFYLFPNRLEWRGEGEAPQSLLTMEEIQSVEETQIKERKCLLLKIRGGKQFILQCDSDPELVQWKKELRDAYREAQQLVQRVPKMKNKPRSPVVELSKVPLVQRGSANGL
Sequence of Integrin beta-1 (Homo sapiens) + Integrin alpha-4 (Homo sapiens) (P05556 whole entry, looked up): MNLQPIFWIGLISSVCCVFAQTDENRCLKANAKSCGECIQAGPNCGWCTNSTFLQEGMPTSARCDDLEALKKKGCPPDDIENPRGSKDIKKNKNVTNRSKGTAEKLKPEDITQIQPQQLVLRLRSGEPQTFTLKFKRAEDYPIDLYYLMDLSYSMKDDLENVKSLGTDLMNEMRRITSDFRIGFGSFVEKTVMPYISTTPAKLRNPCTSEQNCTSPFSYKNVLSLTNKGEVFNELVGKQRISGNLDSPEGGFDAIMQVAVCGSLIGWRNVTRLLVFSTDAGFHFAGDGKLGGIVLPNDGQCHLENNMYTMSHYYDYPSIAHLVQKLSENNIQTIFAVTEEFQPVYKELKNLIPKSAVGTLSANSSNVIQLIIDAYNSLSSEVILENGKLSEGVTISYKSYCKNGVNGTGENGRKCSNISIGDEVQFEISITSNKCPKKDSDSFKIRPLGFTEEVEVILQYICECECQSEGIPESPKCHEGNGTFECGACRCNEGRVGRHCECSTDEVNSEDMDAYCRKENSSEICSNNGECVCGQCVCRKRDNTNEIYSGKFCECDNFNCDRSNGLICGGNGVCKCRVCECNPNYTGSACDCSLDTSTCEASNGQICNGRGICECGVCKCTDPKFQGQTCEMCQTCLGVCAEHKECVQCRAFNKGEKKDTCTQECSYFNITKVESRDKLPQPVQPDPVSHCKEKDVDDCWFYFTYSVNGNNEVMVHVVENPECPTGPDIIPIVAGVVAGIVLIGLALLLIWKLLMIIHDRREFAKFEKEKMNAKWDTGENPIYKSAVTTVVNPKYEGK
Sequence of Integrin beta-1 (Homo sapiens) + Integrin alpha-4 (Homo sapiens) (P13612 whole entry, looked up): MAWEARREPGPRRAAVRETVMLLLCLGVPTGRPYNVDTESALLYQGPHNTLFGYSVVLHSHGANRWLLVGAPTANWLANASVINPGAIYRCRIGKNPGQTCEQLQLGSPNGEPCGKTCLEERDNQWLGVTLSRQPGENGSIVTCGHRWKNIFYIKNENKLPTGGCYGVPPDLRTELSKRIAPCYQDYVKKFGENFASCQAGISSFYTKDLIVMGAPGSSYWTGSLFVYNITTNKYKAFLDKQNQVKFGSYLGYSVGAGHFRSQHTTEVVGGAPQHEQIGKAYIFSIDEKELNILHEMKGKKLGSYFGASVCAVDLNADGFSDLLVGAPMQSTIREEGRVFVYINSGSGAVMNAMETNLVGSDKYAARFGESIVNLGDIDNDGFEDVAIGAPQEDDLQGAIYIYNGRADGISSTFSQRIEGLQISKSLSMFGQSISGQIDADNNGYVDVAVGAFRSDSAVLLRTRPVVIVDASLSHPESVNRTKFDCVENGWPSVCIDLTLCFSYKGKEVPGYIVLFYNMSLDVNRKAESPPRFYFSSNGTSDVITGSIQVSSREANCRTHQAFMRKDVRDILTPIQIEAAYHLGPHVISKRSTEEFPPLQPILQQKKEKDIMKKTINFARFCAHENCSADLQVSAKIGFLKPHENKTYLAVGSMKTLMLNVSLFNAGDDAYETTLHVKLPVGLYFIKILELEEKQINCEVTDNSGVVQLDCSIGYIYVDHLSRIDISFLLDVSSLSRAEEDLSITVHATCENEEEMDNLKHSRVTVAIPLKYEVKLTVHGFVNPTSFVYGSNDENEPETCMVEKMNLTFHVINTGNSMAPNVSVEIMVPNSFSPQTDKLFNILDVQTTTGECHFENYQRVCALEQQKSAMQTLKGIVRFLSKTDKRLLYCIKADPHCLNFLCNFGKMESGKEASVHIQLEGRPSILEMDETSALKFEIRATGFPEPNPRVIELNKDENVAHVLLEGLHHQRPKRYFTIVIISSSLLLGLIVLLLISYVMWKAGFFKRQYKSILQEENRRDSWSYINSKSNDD
Sequence of AP-2 complex subunit beta (Homo sapiens) (P63010 whole entry, looked up, the tested form may be a part, one chain of several): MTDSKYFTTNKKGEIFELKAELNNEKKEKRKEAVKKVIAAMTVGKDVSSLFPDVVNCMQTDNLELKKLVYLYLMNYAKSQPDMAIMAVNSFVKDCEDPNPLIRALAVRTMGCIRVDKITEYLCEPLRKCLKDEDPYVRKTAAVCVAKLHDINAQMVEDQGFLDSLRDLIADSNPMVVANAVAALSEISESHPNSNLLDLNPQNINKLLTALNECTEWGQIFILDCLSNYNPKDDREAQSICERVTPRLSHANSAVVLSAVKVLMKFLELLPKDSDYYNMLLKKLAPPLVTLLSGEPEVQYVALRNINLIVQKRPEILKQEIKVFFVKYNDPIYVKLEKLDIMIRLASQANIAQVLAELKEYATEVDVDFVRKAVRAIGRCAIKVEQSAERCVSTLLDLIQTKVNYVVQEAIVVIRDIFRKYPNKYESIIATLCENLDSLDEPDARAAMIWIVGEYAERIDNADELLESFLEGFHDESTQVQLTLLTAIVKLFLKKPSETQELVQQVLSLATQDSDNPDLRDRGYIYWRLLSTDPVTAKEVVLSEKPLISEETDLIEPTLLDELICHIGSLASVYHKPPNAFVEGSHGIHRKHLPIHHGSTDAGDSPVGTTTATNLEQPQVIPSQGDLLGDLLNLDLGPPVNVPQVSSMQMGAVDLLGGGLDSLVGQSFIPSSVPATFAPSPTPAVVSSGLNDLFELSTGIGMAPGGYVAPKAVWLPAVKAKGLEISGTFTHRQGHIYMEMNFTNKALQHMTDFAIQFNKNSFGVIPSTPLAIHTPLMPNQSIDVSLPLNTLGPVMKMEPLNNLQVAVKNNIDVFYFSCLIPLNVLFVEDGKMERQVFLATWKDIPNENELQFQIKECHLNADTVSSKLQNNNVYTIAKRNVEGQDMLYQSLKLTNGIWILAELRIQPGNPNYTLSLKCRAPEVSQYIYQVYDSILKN
Sequence of Beta-2 adrenergic receptor (Homo sapiens) (P07550 whole entry, looked up): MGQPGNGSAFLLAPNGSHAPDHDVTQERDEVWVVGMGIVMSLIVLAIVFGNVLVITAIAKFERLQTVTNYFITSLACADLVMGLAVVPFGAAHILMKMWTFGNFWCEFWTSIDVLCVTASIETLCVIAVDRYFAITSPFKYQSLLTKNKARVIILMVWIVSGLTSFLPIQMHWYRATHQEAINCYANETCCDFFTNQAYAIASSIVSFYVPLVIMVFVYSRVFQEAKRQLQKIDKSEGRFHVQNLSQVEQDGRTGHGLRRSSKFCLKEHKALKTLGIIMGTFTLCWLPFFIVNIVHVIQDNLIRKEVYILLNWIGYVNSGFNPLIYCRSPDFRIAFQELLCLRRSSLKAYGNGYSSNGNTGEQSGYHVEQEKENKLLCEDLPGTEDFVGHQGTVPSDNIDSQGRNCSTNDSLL

The term inhibition denotes the drop in the measured response relative to a control, in per cent. For `N/C(=N\OC(=O)CCCOc1ccc(Cl)cc1Cl)c1ccncc1`, in test [1], the percent of DMSO control GFP was 96.4% (inactive). Also, the GFP response vs DMSO in test [2] is 110% (inactive); in test [4], 118% (inactive). In addition, in test [3], the percent response of DMSO control is 108% (inactive). Further, in test [5], the GFP response, % of DMSO was 92.4% (inactive). In test [6], the double positive events came to 56.8%. The vesicle binding response in [6] was 142% (inactive). Also, the inhibition in [7] is 4.27% (inactive); in [11], 3.28% (inactive); in [15] it was -7% (inactive). Moreover, the superoxide response (% of plate) in [8] is 103% (inactive). Moreover, the aptamer binding inhibition in test [9] is -1% (inactive). Also, the response in [10] is -12.7% (inactive); in test [12] it was -3.36% (inactive). Also, the binding (% of control) in test [13] was 102% (inactive). The efflux inhibition (fraction of control) in [14] is -0.005 (inactive). The differentiation response in [16] is 4.2% (inactive).
Take `CCOc1ccc(C(=O)C(C)=O)c(OCC)c1`: the percent of DMSO control GFP in test [1] was 101% (inactive). Also, the figures for the GFP response vs DMSO in test [2] and in test [4] were 99.7% (inactive) and 100% (inactive), respectively. Also, the percent response of DMSO control in test [3] is 104% (inactive). Besides, the GFP response, % of DMSO in test [5] is 105% (inactive). In [6], this compound registered a double positive events of 64.3%. For the same compound, in test [6], the vesicle binding response is 211% (inactive). The inhibition in [7] was -1.09% (inactive); in test [11] it was -2.17% (inactive); in [15], 19% (inactive). Moreover, the superoxide response (% of plate) in [8] was 105% (inactive). Moreover, the aptamer binding inhibition in test [9] was 2% (inactive). The response in test [10] was -2.34% (inactive); in test [12] it was 1.92% (inactive). Moreover, the binding (% of control) in test [13] is 97% (inactive). In addition, the efflux inhibition (fraction of control) in test [14] was -0.02 (inactive). The differentiation response in test [16] is -13.3% (inactive).
In the case of `Cc1cccc(NC(=O)c2cc3ccccc3o2)c1`, the percent of DMSO control GFP in test [1] is 94.6% (inactive). Further, the GFP response vs DMSO in [2] is 115% (inactive); in [4], 90.8% (inactive). Moreover, the percent response of DMSO control in test [3] was 112% (inactive). The GFP response, % of DMSO in test [5] was 86.3% (inactive). Further, in test [6], the double positive events was 69.2%. Also, in test [6], the vesicle binding response is 162% (inactive). For the same compound, the inhibition in test [7] is 5.49% (inactive); in test [11], 1.31% (inactive); in test [15], 17% (inactive). Besides, in test [8], the superoxide response (% of plate) was 90.5% (inactive). In addition, the aptamer binding inhibition in test [9] was 2% (inactive). Further, the results for the response in test [10] and in [12] were -1.7% (inactive) and -0.5% (inactive), respectively. Moreover, in test [13], the binding (% of control) was 102% (inactive). In test [14], the efflux inhibition (fraction of control) is -0.24 (inactive). Moreover, in test [16], the differentiation response is 3.28% (inactive).
As to `COc1cc2[nH]c3c(=O)n(CCN4CCOCC4)cnc3c2cc1OC`, the percent of DMSO control GFP in test [1] is 101% (inactive). Moreover, the GFP response vs DMSO is 96.3% (inactive) in test [2] and 101% (inactive) in [4]. Also, the percent response of DMSO control in [3] is 101% (inactive). For the same compound, the GFP response, % of DMSO in test [5] is 99.4% (inactive). In test [6], this compound came in with a double positive events of 60.3%. In addition, in [6], the vesicle binding response was 172% (inactive). The figures for the inhibition in [7], in [11] and in test [15] were -7.25% (inactive), 13.5% (inactive) and 5% (inactive), respectively. Also, the superoxide response (% of plate) in [8] is 98.5% (inactive). Further, the aptamer binding inhibition in test [9] is 3% (inactive). Also, the response in test [10] is -0.47% (inactive); in [12] it was -1.31% (inactive). In addition, the binding (% of control) in [13] is 102% (inactive). For the same compound, in test [14], the efflux inhibition (fraction of control) is -0.17 (inactive). In addition, in [16], the differentiation response is 4% (inactive).
For `C=C(C)C(=O)Nc1ccc(NC(C)C)cc1`, the percent of DMSO control GFP in test [1] is 104% (inactive). Further, the GFP response vs DMSO in test [2] was 104% (inactive); in test [4], 106% (inactive). Also, the percent response of DMSO control in [3] is 97.6% (inactive). In addition, in [5], the GFP response, % of DMSO is 101% (inactive). The same compound displayed a double positive events in [6] of 66%. Also, the vesicle binding response in test [6] is 170% (inactive). Moreover, the inhibition is 9.63% (inactive) in [7], 19.3% (inactive) in test [11] and 0% (inactive) in test [15]. The superoxide response (% of plate) in test [8] is 96.6% (inactive). Moreover, the aptamer binding inhibition in [9] is 4% (inactive). Moreover, the values for the response in [10] and in [12] were 0.61% (inactive) and -7.05% (inactive), respectively. For the same compound, the binding (% of control) in [13] is 95.1% (inactive). For the same compound, in [14], the efflux inhibition (fraction of control) is -0.09 (inactive). For the same compound, the differentiation response in [16] is -8.96% (inactive).

These data come from PubChem BioAssay.
